# Source: PubChem (National Center for Advancing Translational Sciences (NCATS))
# Only some compounds are listed: those with a hit (about 2.1% of all), similar ones and a draw of the others.
# Abeta yeast res – A-beta toxicity reversal in yeast; yeast expressing A-beta42, growth rescue, OD600, 48 h; response scale: 0% DMSO, 100% iron-clioquinol control; Potency, µM (titrated, usually from 46.1 µM), actives largely listed as activators; 410,000 tested, 0.063% active; further: nearly all actives have a fitted effect of over 55% in size
#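 Yeast A-beta toxicity model in growth medium with pinned compounds, 48 h at 30 C; growth read as absorbance at 600 nm. Normalized to FeCl3/clioquinol equimolar mix (positive) and DMSO (negative).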
# aSyn rescue – inhibitors of alpha-synuclein toxicity in yeast. Yeast expressing alpha-synuclein, growth rescue, BacTiter-Glo, 24 h. Potency, µM (doses to about 46.1 µM), inactives show at the highest dose growth rescue (activation), actives largely listed as activators. 370,000 tested, 0.14% active; further: % of control where 0% means no effect; nearly all actives have a fitted effect of over 65% in size
#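 Readout is rescue of growth in alpha-synuclein-expressing yeast, so inhibitors of toxicity appear as activators. Growth after 24 hr at 30 deg C in galactose medium is quantified by luminescence.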
# FUS suppressor – rescues growth of FUS-expressing yeast. S. cerevisiae FUS-expressing, growth rescue, OD600, 24 h. Potency, µM (doses to about 76.6 µM), usual class: activators. 390,000 tested, 0.24% active. AID 1347120;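 further: plate controls were DMSO vehicle for no effect and reference control for full effect; nearly all actives have a fitted effect of over 55% in size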
#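 Toxicity suppression screen in FUS-yeast. Cells induced with 2% galactose, starting OD 0.005, treated 24hr at 30C with compounds at multiple final concentrations; growth by OD600.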
# TDP43 rescue – TDP-43 toxicity inhibition in yeast | TDP-43 expressing yeast growth rescue, BacTiter-Glo, 24 h | Potency, µM (top dose mostly 46.1 µM), without a hit: at the top dose growth rescue (activation), usual class: activators | 410,000 tested, 1.8% active; further: % of control where 0% means no effect; nearly all actives have a fitted effect of over 50% in size
#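 Galactose-induced TDP-43 yeast, OD600=0.02, compound pinned; 24 hr, 30 deg C; BacTiter-Glo luminescence for growth. Inhibitors of TDP-43 toxicity read as activators.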
# * = called active by the depositor; i = inactive; ? = inconclusive; . = not tested or not shown; [ ] = dose if it differs, or a comment. The call rests on the fitted dose curve; in most records, active means well fitted curve in the direction sought with a large enough effect; inconclusive means small, poorly fitted or top-dose-only effect, or another doubt; inactive means no such curve, though single readings can be large; an effect the other way counts as inactive or inconclusive. Potency means the concentration at half of the fitted maximal effect.
SMILES,Abeta yeast res,aSyn rescue,FUS suppressor,TDP43 rescue
CCOC(=O)c1ccc(N=c2scc(C)n2CC)cc1,i,7%,i,-7%[0.397 µM]
COc1ccc(-c2nc3c4ccccc4ccn3c2Cc2ccccc2C(F)(F)F)cc1OC,i,17%,?,20µM*
COC(=O)c1ccc2c(c1O)C(=O)c1ccccc1C2=O,i,2%,i,7.9µM*
O=C(Cn1c2ncccc2c(=O)n1-c1ccccc1)NCc1ccccc1,i,.,i,13µM*
Cc1cccc(OCCn2c(-c3ccco3)nc3ccccc32)c1,i,-8%,i,11µM*
O=C(Cn1cnc2c(NCc3ccccc3)ncnc21)NCc1ccc2[nH]ccc2c1,i,?,i,17%
O=C(/C(=C/c1ccc(Cl)cc1)c1nc2ccccc2[nH]1)c1cccs1,i,-23%,i,3.2µM*
NCCCC[C@H](N)c1nnc([C@H](CC(=O)O)NC(=O)C2CCNCC2)o1,i,2%,i,2%
CCn1nnc(NC(=O)C(C)(c2ccccc2)c2ccccc2)n1,i,5%,i,10%
O=S(=O)(NCc1c(Cl)cccc1Oc1ccccc1)c1ccc(F)cc1,i,5%,i,18µM*
Cc1ccc(Nc2cc(C(=O)NCCCN3CCOCC3)c3ccccc3n2)c(C)c1,i,2%,i,-14%[0.397 µM]
Cc1c(CC(=O)N2CCC(O)CC2)c(=O)oc2cc3c(cc12)CCC1(CCCCC1)O3,i,2%,32µM*,2%
COc1ccc2cc3cc(C(=O)N(C)C4CCCCC4)oc3nc2c1,i,13%,i,18µM*
CN1/C(=C/C(=S)NC(=O)C2(C)CC2(Cl)Cl)C(C)(C)c2ccccc21 (stereo unspecified),10µM*,-7%,?,-11%[1.82 µM]
CC(=O)N/N=C/c1cc(C(C)C)cc(/C=N/NC(C)=O)c1O,i,0%,i,-27%
Cn1nnc2c(NCc3ccccc3Cl)ncnc21,i,.,i,?
COc1ccc2[nH]c3nc(SCC(=O)Nc4ccc5c(c4)OCO5)nnc3c2c1,i,-1%,i,-18%
CC(=O)c1ccc(Sc2ccccc2)c([N+](=O)[O-])c1,i,1%,i,11µM*
CCOc1ccc(NC(=O)N2CCN(S(=O)(=O)c3ccc4c(ccn4C)c3)CC2)cc1,i,0%,40µM*,-21%
CC1=C(C(=O)N(C(C)C)C(C)C)CC(CC(=O)NCC2CCCCC2)C(=O)N1Cc1ccc(C(C)(C)C)cc1 (stereo unspecified),.,.,?,37µM*
Cc1cc(F)ccc1-c1cc(C(=O)NCC2CCCCC2)[nH]n1,i,-6%,i,12%
COc1ccccc1NC(=O)Cn1nnc(-c2ccccc2NS(=O)(=O)c2ccccc2)n1,i,2%,.,-20%
O=C(c1ccc(CS(=O)c2ccccc2Cl)o1)N1CCN(c2cccc(C(F)(F)F)c2)CC1 (stereo unspecified),i,.,?,18µM*
COc1ccccc1C(=O)Oc1c(Sc2ccccc2)c(C)nn1-c1ccccc1,i,.,i,21%
CCNC(=O)CN(c1ccc(Cl)cc1)S(=O)(=O)c1ccccc1,i,-6%,i,11µM*
SMILES,Abeta yeast res,aSyn rescue,FUS suppressor,TDP43 rescue
CC(C)NC(=S)NN(c1ccccc1)c1ccccc1,i,-5%,i,3%
O=[N+]([O-])c1ccc(O)c2ncccc12,i,-70%,i,-83%
O=C(CSc1ncn[nH]1)c1ccco1,i,-3%,i,-7%
CCCOc1ccc(N2C(=O)CC(N(Cc3ccccc3)N=O)C2=O)cc1 (stereo unspecified),i,0%,i,20µM*
Cc1ccc(-n2c(C)cc(C(=O)CSc3nnnn3C)c2C)cc1,i,0%,i,32µM*
O=S(=O)(c1ccc2ccccc2c1)N1CCN(c2ccc(O)cc2)CC1,i,?,i,11µM*
O=C(c1cc(-c2ccc3c(c2)OCO3)on1)N1CCN(c2ccc(F)cc2)CC1,i,1%,i,-7%
COC(=O)C1=C(C(=O)OC)[C@]2([C@@H]3CC=CCN[C@@H](Cc4ccccc4)C(=O)N3Cc3ccccc3)C=C[C@H]1O2,i,0%,i,19%
Cn1cnc([N+](=O)[O-])c1S(=O)(=O)c1ccc(Cl)cc1,i,0%,i,14µM*
Fc1ccc2[nH]c3c(c2c1)CN(C(=S)NCc1ccccc1)CC3,?,-28%,i,16µM*
CN(C)c1ccnc2sc(C(=O)NCc3ccccc3)c(N)c12,i,13µM*,i,?
CC1(C(=O)Nc2cccc3ccccc23)CCN1C(=O)Cc1ccc(Cl)cc1Cl (stereo unspecified),i,?,?,35µM*
COc1cc(/C=C/c2ccc3cccc(O)c3n2)cc(OC)c1OC,i,-10%,i,22%
Cc1ccc(C(=O)COC(=O)C(C)N2C(=O)C3C4CCC(C4)C3C2=O)cc1C (stereo unspecified),i,8%,.,?
N/C(=N\OC(=O)c1ccc(F)cc1)c1ccc(Br)cc1,i,-12%,i,3.2µM*
COCc1cc(N2CCOCC2)nc(SCc2ccc(Cl)cc2)n1,10µM*,15%,i,-12%[0.397 µM]
CC1CCN(C(=O)CCNS(=O)(=O)c2ccc(Br)cc2)CC1,i,3.5µM*,i,-11%
COc1cc(/C=N/NC(=O)NC2CCCCC2)cc(OC)c1O,i,1%,i,3%
CC(C)NC(=O)c1cccc(Br)c1,i,-12%,i,-9%
Cc1ccc(C(=O)CN2C(=O)NC3(CCCCC3C)C2=O)s1 (stereo unspecified),i,-2%,i,9%
O=S(=O)(c1ccccc1)n1ccc2ccccc21,i,1%,i,?
O=C(c1ccc(F)cc1)C1CCN(C(=O)c2ccncc2)CC1,i,25%,i,-8%
S=C(NCc1ccccc1)Nc1ccc2ccccc2c1,?,2%,i,?
